# Results taken from paper PMC11062922 (Nature Chemical Biology, 2023).
# Assays:
# Parameters in all cases: species or system human, MV4-11 + K-562 + COLO205 + SK-N-BE2 + OVCAR-8
# FLT3 = settings: compound concentrations: 100 nM and 1000 nM (sheet 'Samples')
# [1] = system: JAK1(JH2domain-pseudokinase); settings: compound concentrations: 100 nM and 1000 nM (sheet 'Samples')
# MLK1 = settings: compound concentrations: 100 nM and 1000 nM (sheet 'Samples')
# [2] = system: RSK1(Kin.Dom.1-N-terminal); settings: compound concentrations: 100 nM and 1000 nM (sheet 'Samples')
# PSMC4 = settings: read-out: apparent Kd; compound concentrations: 100 nM and 1000 nM (sheet 'Samples'), CATDS: 0.17422831247088; n = 1
# AGPS = settings: read-out: apparent Kd; compound concentrations: 100 nM and 1000 nM (sheet 'Samples'), CATDS: 9.2169061942303496E-2; n = 1
# SNRNP200 = settings: read-out: apparent Kd; compound concentrations: 100 nM and 1000 nM (sheet 'Samples'), CATDS: 1.8625825044313801E-2; n = 1
# CLK3 = settings: read-out: apparent Kd; compound concentrations: 100 nM and 1000 nM (sheet 'Samples'), CATDS: 3.87460825135853E-2; n = 1
# SMG1 = settings: read-out: apparent Kd; compound concentrations:100 nM and 1000 nM (sheet 'Samples'); n = 1
# TTN = settings: read-out: apparent Kd; compound concentrations: 100 nM and 1000 nM (sheet 'Samples'), CATDS: 1.2755516587496201E-2; n = 1
# ACVRL1 = settings: read-out: apparent Kd; compound concentrations: 100 nM and 1000 nM (sheet 'Samples'), CATDS: 0.20940846784164599; n = 1
# FN3KRP = settings: read-out: apparent Kd; compound concentrations: 100 nM and 1000 nM (sheet 'Samples'), CATDS: 2.5837856545343801E-2; n = 1
# ACLY = settings: read-out: apparent Kd; compound concentrations: 100 nM and 1000 nM (sheet 'Samples'), CATDS: 2.7002269039485799E-2; n = 1
# GARS = settings: read-out: apparent Kd; compound concentrations: 100 nM and 1000 nM (sheet 'Samples'), CATDS: 2.4594129373340799E-2; n = 1
# PFKP = settings: read-out: apparent Kd; compound concentrations: 100 nM and 1000 nM (sheet 'Samples'), CATDS: 2.5253779658022699E-2; n = 1
# GSPT1;GSPT2 = settings: read-out: apparent Kd; compound concentrations: 100 nM and 1000 nM (sheet 'Samples'), CATDS: 3.5728111751545999E-2; n = 1
# SLC25A6;SLC25A4 = settings: read-out: apparent Kd; compound concentrations: 100 nM and 1000 nM (sheet 'Samples'), CATDS: 2.6658773348472799E-2; n = 1
# SMC2 = settings: read-out: apparent Kd; compound concentrations: 100 nM and 1000 nM (sheet 'Samples'), CATDS: 2.55109529885677E-2; n = 1
# PSMC3 = settings: read-out: apparent Kd; compound concentrations: 100 nM and 1000 nM (sheet 'Samples'), CATDS: 3.1956932095177297E-2; n = 1
# MAP4K4 = settings: read-out: apparent Kd; compound concentrations: 100 nM and 1000 nM (sheet 'Samples'), CATDS: 1.6227318274317299E-2; n = 1
# 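Throughout, for Kinobeads Data: kinobeads ε competition pulldown from cell lysate, compound preincubated 45 min at 4 °C, bound kinases quantified by LC–MS/MS relative to DMSO control.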
smiles,measurement,setting,value
COc1cc(Nc2ncc3c(C)nc(-c4cc5ccccc5[nH]4)n3n2)cc(OC)c1OC [GW869516X],Kinobeads Data,FLT3,no target
same,Kinobeads Data,[1],no target
same,Kinobeads Data,MLK1,no target
same,Kinobeads Data,[2],no target
O=C1NC(=O)/C(=C/c2ccc3ncccc3c2)S1 [RO4603632-000],potency estimated from few doses,PSMC4,1.73 µM
COc1ccc(-c2cc3c(N)ncnc3o2)cc1 [GW642138X],potency estimated from few doses,AGPS,2.18 µM
COc1cc(Nc2nccc(-c3cnn4ncccc34)n2)cc(OC)c1 [GW801372X],potency estimated from few doses,SNRNP200,1.54 µM
NCC(NC(=O)c1cc(-c2cn[nH]c2)c(-c2ccnc3[nH]ccc23)s1)c1ccccc1.NCC(NC(=O)c1cc(-c2cn[nH]c2)c(-c2ccnc3[nH]ccc23)s1)c1ccccc1.O=C(O)C(F)(F)F.O=C(O)C(F)(F)F (centres unmarked) [GSK1325775A],potency estimated from few doses,CLK3,0.907 µM
CC(=O)N[C@@H](Cc1ccc(OP(=O)(O)O)cc1)C(=O)N[C@H]1CCC(=O)N2CCC[C@@H](C(=O)NCc3ccc(Cl)cc3)N2C1=O [RO0325308-000],potency estimated from few doses,SMG1,0.121 µM
CCn1c(-c2cccnc2O)nc2cnccc21 [SB-736715],potency estimated from few doses,TTN,1.87 µM
FC(F)(F)c1ccc(-c2ncn(CCCN3CCOCC3)c2-c2ccncc2)cc1 [SB-217780],potency estimated from few doses,ACVRL1,1.63 µM
CCN(CC)Cc1ccc(Nc2nccc(-c3cnn4ncccc34)n2)cc1 [GW780056X],potency estimated from few doses,FN3KRP,0.618 µM
Cl.Cl.NC(CNC(=O)c1cc(Br)c(-c2ccnc3[nH]ccc23)s1)c1ccccc1.NC(CNC(=O)c1cc(Br)c(-c2ccnc3[nH]ccc23)s1)c1ccccc1 (centres unmarked) [GSK1322949A],potency estimated from few doses,ACLY,1.57 µM
same,potency estimated from few doses,GARS,2.03 µM
same,potency estimated from few doses,PFKP,1.88 µM
CCC(CC)(CC)n1cnc2c(N)ncnc21 [SKF-97620],potency estimated from few doses,GSPT1;GSPT2,0.655 µM
same,potency estimated from few doses,SLC25A6;SLC25A4,1.43 µM
same,potency estimated from few doses,SMC2,1.64 µM
Cn1cc(C2=C(c3ccc(OC[C@@H](O)CO)cc3)C(=O)NC2=O)c2ccccc21 [RO3208546-000],potency estimated from few doses,PSMC3,2.09 µM
NS(=O)(=O)c1ccc(NC=C2C(=O)Nc3ccc4ncsc4c32)cc1 [GW589933X],potency estimated from few doses,MAP4K4,2.14 µM
